Experimental data published in PubChem BioAssay AID1458 (National Center for Advancing Translational Sciences (NCATS), 2008).
The campaign covered roughly 210,000 compounds. About 5,900 (2.8%) were called active. About 5% were inconclusive and are not listed. Calls come from the whole dose curve; as a rule, active = well fitted activation curve with a large enough effect; inconclusive = small, poorly fitted or top-dose-only effect; inactive = no such curve, though single readings can be large or run the other way. Only a selection was taken, and actives are over-represented in it overall.

Test: qHTS Assay for Enhancers of SMN2 Splice Variant Expression; note: nearly all actives have a fitted effect of over 55% in size; for activity change, positive = activation: % of control where 0% means no effect
Conditions: HEK293 SMN2-luciferase splicing reporter, luminescence, 30-36 h; series mostly up to 46.1 µM; activity change, positive = activation: at the top concentration
Summary of the method: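 HEK293 cells carry an SMN2 minigene-luciferase reporter in which exon 7 inclusion puts luciferase in frame. Cells were seeded at 2000 cells/well, attached for 10-12 hours, then exposed to compounds for 30-36 hours at 37C before ONE-Glo luminescence.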
Potency is the fitted concentration of half-maximal effect.

Row | Compound | activity change, positive = activation | Potency
1 | O=C(NCCc1ccccc1)c1ccc2c(c1)N(Cc1ccccc1)C(=O)c1ccccc1S2(=O)=O | 4.46% (inactive) | 
2 | CC(=O)c1sc(N/N=C/c2ccc(C(C)C)cc2)nc1C |  | 17.8 µM (active)
3 | COc1ccc(CNC(=O)CS(=O)Cc2nc(-c3cccc(C)c3)oc2C)cc1 (centres undefined) | -5.97% (inactive) | 
4 | CCCc1ccc(-c2csc(NC(=O)Cc3cccs3)n2)cc1 | -91.3% (inactive) | 
5 | CCc1nonc1NC(=O)c1oc2ccc(Cl)cc2c1C | 13.4% (inactive) | 
6 | COc1ccc(-c2nc(-c3ccccc3)no2)c(OC)c1 |  | 0.447 µM (active)
7 | O=C(CCc1ccccc1)Nc1cccc(-c2nnc(-c3ccco3)o2)c1 |  | 12.6 µM (active)
8 | CC(C)C12CN3CC(C(C)C)(CN(C1)C3c1ccc(OCc3ccccc3)cc1)C2=O (centres undefined) | 1.12% (inactive) | 
9 | Cc1ccc(-c2noc(CSc3nnc(-c4cccs4)n3C)n2)cc1 | -21.9% (inactive) | 
10 | COc1ccc(-n2ncc3c(N4CCCc5ccccc54)ncnc32)cc1 | -16.2% (inactive) | 
11 | COc1ccc(-c2nc(CCNC(=O)c3ccc(Br)o3)cs2)cc1 | -57.5% (inactive) | 
12 | COc1ccc(/C=N/Nc2nc3ccccc3c(=O)[nH]2)cc1 |  | 12.6 µM (active)
13 | O=c1oc(-c2ccco2)nc2sc3c(c12)CCCCC3 |  | 14.1 µM (active)
14 | N=c1oc2ccccc2cc1C(=O)N/N=C/c1ccccc1 | -26.9% (inactive) | 
15 | Nc1ncc(-c2cc3ccccc3oc2=O)s1 |  | 15.8 µM (active)
16 | O=C(Nc1cc(C(F)(F)F)ccc1Cl)c1ccc2c(c1)CCN2S(=O)(=O)c1ccccc1 | 2.17% (inactive) | 
17 | CC(C)Cn1c(-c2ccc(S(=O)(=O)N3CCOCC3)cc2)csc1=Nc1cc(Cl)ccc1Cl | 0.999% (inactive) | 
18 | Cc1cc2n(n1)C(c1cc(C(C)(C)C)c(O)cc1O)Nc1ccccc1-2 (centres undefined) | -2.87% (inactive) | 
19 | COc1ccc(C)cc1Nc1nc(-c2c(C)[nH]c3ccccc23)cs1 | 14% (inactive) | 
20 | O=C(Oc1cccc(NC2=NS(=O)(=O)c3ccccc32)c1)c1ccncc1 | -1.12% (inactive) | 
21 | COc1ccc2c(c1)CCc1c(C(=O)Nc3cc(C)ccc3O)noc1-2 | 21.9% (inactive) | 
22 | CCCCOc1ccc(C(=O)N2CC(=O)Nc3ccc(Br)cc3C2c2ccc(F)cc2)cc1 (centres undefined) | -19% (inactive) | 
23 | Cc1ccc2cc3cc(C(=O)N4CCCCCC4)oc3nc2c1 |  | 5.01 µM (active)
24 | Cc1ccc(-n2c(=O)c3cccnc3n2CC(=O)NCc2ccc(F)cc2)cc1C | -1.87% (inactive) | 
25 | CCOc1ccc(CCNC(=O)CN(c2ccc(C)cc2)S(=O)(=O)N(C)C)cc1OCC | -27.5% (inactive) | 
26 | COc1ccc(-n2c(SCC(N)=O)nc3c(oc4ccccc43)c2=O)cc1 | -12.5% (inactive) | 

Row | Compound | activity change, positive = activation | Potency
27 | CCc1cc2c(cc(C(=O)OC)n2Cc2nc(-c3ccc(C)cc3)oc2C)s1 | -9.75% (inactive) | 
28 | CC(C)(C)OC(=O)N/N=C/c1ccc(C(=O)O)cc1 | 10.1% (inactive) | 
29 | COC(=O)c1ccc(CSc2ccccc2C)o1 |  | 8.91 µM (active)
30 | Cc1ccc(S(=O)(=O)NCCN2CCOCC2)cc1C | 38.2% (inactive) | 
31 | Cn1cc([N+](=O)[O-])c(C(=O)Nc2cnn(Cc3ccc(F)cc3)c2)n1 | -2.65% (inactive) | 
32 | COc1ccc(CN2C(=O)C(NC(=O)c3cccc(C)c3)(C(F)(F)F)N=C2c2ccccc2)cc1 (centres undefined) | -6.05% (inactive) | 
33 | Cc1cc(C)cc(NC(=O)Cn2c(=O)c3ccccc3n3nncc23)c1 | 7.67% (inactive) | 
34 | O=C(NCc1ccccc1Cl)c1csc2c1CCCCC2 | 5.72% (inactive) | 
35 | CC(C)C(=O)Nc1cccc(NC(=O)c2ccc([N+](=O)[O-])cc2Cl)c1 | -4.89% (inactive) | 
36 | CCOC(=O)c1c(NC(=O)/C(C#N)=C/c2ccccc2)sc2c1CCC2 | 4.92% (inactive) | 
37 | COCn1c(COc2ccccc2)nc2ccccc21 |  | 12.6 µM (active)
38 | Cc1cccc(-n2c(C)cc(/C=N/NC(N)=S)c2C)c1 | 2.47% (inactive) | 
39 | CC(C)(C)NC(=O)Cn1cnc2cc([N+](=O)[O-])ccc2c1=O | -7.49% (inactive) | 
40 | CCOc1cc(C)c(Cl)cc1S(=O)(=O)n1nnc2ccccc21 |  | 17.8 µM (active)
41 | Cc1ccc2nc(/C(C#N)=C\c3ccc(OC(=O)c4cccs4)cc3)[nH]c2c1 | 1.65% (inactive) | 
42 | Cc1c(NS(=O)(=O)c2ccc(Cl)cc2)c(=O)n(-c2ccccc2)n1C | -0.0289% (inactive) | 
43 | COc1cccc(CNC(=O)c2cc(=O)[nH]c3ccc(S(=O)(=O)N4CCCCC4)cc23)c1 | 2.53% (inactive) | 
44 | O=C(Nc1ccc(Br)cc1)c1cc2nc(-c3ccccc3)cc(-c3ccccc3)n2n1 | 8.42% (inactive) | 
45 | CSCCC(Nc1nc2ccccc2s1)C(=O)O (centres undefined) | 0.0276% (inactive) | 
46 | COc1ccc(-c2csc(NC(=O)CCCc3cccs3)n2)cc1 | -8.51% (inactive) | 
47 | Cn1c(=NC(=O)c2cnccn2)sc2ccccc21 |  | 12.6 µM (active)
48 | COc1ccc(Cl)cc1NC(=O)c1sc2nc3c(cc2c1N)CN(C)CC3 | 9.66% (inactive) | 
49 | COC(=O)c1ccccc1NC(=O)Cn1c(=O)n(-c2cccc(C(F)(F)F)c2)c(=O)c2c(C)c(C)sc21 | 1.12% (inactive) | 
50 | Cc1ccc(-c2nc(CS(=O)(=O)CC(=O)NCc3ccccc3Cl)c(C)o2)cc1 | 5.89% (inactive) | 
51 | CC(CC(=O)O)C(=O)c1ccc(Cl)c([N+](=O)[O-])c1 (centres undefined) | 5.72% (inactive) | 
52 | O=C(Nc1ccc2c(c1)OCCO2)C1CCCN(c2ncccn2)C1 (centres undefined) |  | 3.98 µM (active)

Row | Compound | activity change, positive = activation | Potency
53 | COc1ccc(CCN2C(=O)c3oc4cc(C)cc(C)c4c(=O)c3C2c2ccccc2F)cc1OC (centres undefined) | 4.2% (inactive) | 
54 | O=C(Nc1nc(-c2ccncc2)cs1)C1COc2ccccc2O1 (centres undefined) | 14.3% (inactive) | 
55 | Cc1ccc(C(=O)Cc2nnc(C)s2)cc1 |  | 12.6 µM (active)
56 | CC(CCCc1ccccc1)NC(=O)c1nn(-c2ccc(Cl)cc2)nc1CO (centres undefined) | -47.2% (inactive) | 
57 | CCOc1ccc(S(=O)(=O)c2cn(Cc3ccc(OC)cc3)c3ccc(F)cc3c2=O)cc1 | -6.28% (inactive) | 
58 | COc1ccc(CNC(=O)c2ccc(NC(=O)N3CC4CCCN4c4ccccc43)cc2)cc1 (centres undefined) | -6.58% (inactive) | 
59 | Cc1ccc(Cl)cc1NC(=O)C(C)n1nnc2sc(-c3ccccc3)cc2c1=O (centres undefined) | 1.18% (inactive) | 
60 | CCc1nn(CC(=O)N2CCN(c3cc(C)ccc3C)CC2)c(=O)c2cc3occc3n12 | 2.38% (inactive) | 
61 | COc1cc2c(=O)c(S(=O)(=O)c3ccc(C(C)C)cc3)cn(Cc3ccccc3C)c2cc1OC | -15.4% (inactive) | 
62 | CC(=O)c1sc(NC(=O)c2ccc(C)cc2)nc1C |  | 5.62 µM (active)
63 | Cc1cccc(N2CCN(c3c(CN4CCCC4)c(=O)oc4ccccc34)CC2)c1C | -9.24% (inactive) | 
64 | COc1ccccc1-c1ccnc2[nH]n(-c3ccccc3)c(=O)c12 | 4.34% (inactive) | 
65 | CC(C)c1ccc(C(=O)NCCCc2ccccc2)cc1 |  | 14.1 µM (active)
66 | Cn1c(=O)c2c(nc(NCCc3ccccc3)n2Cc2ccccc2Br)n(C)c1=O | 2.66% (inactive) | 
67 | CCOc1ccc(-n2c(C)nc3c(cnn3-c3ccc(C)cc3)c2=O)cc1 | 8.1% (inactive) | 
68 | CCOc1ccc(S(=O)(=O)Nc2ccc3oc4c(c3c2)CC(C)CC4)cc1 (centres undefined) | -8.65% (inactive) | 
69 | Cn1c(=O)c(C(=O)O)nn(-c2ccccc2)c1=O | 17.2% (inactive) | 
70 | COc1ccccc1Nc1nc(N)nc(N)c1S(=O)(=O)c1ccccc1 | 10.2% (inactive) | 
71 | CCC(C)(C)NC(=O)C(c1cccn1C)N(Cc1ccc(C)cc1)C(=O)Cn1nnc2ccccc21 (centres undefined) |  | 15.8 µM (active)
72 | O=C(Nc1ccc(Cl)cn1)c1ccc2c(c1)OCCO2 |  | 2.51 µM (active)
73 | Cc1oc(C)c2c(=O)cc(-c3ccc4c(c3)OCO4)cc(OC(=O)c3ccc(Cl)cc3)c12 | 2.7% (inactive) | 
74 | c1ccc(-c2ccccc2OCCN2CCCCC2)cc1 | -8.62% (inactive) | 
75 | CCOCCCNC(=O)c1cn(CC)c2ccc(S(=O)(=O)N3CCc4ccccc4C3)cc2c1=O | -7.64% (inactive) | 
76 | CSc1ccc(NC(=O)Cn2nnnc2-c2ccccc2F)cc1 | -1.68% (inactive) | 
77 | CCCCN(CC)C(=O)c1c[nH]c2ccc(S(=O)(=O)Nc3cccc(OC)c3)cc2c1=O | 1.17% (inactive) | 
78 | C/C(=N/NC(=O)c1ccc(NC(=O)c2ccc(F)cc2)cc1)c1ccccc1 | 10.8% (inactive) | 

Row | Compound | activity change, positive = activation | Potency
79 | Cc1ccc(S(=O)(=O)n2nc(-c3ccc(Cl)cc3)nc2NCc2ccccc2)cc1 | 3.98% (inactive) | 
80 | COc1cccc(OC)c1C(=O)Nc1ccc(N2CCCCC2)cc1 | -25.4% (inactive) | 
81 | CCn1c(SCC(=O)Nc2nccs2)nnc1-c1ccncc1 | -5.81% (inactive) | 
82 | CCCCS(=O)(=O)c1oc(-c2cccs2)nc1S(=O)(=O)c1ccccc1 | -103% (inactive) | 
83 | COc1ccc(C(F)(F)F)cc1NC(=O)c1sc2nc(-c3cccs3)ccc2c1N | 11% (inactive) | 
84 | CCOC(=O)c1cc2c(=O)n3ccccc3nc2n(CC2CCCO2)c1=NC(=O)c1ccccc1F (centres undefined) |  | inactive
85 | COc1cc(C)c(Cl)cc1S(=O)(=O)n1ccnc1 | 5.31% (inactive) | 
86 | CC(C)c1ccc(C2CC(=O)N3CN(C4CCCCC4)CSC3=C2C#N)cc1 (centres undefined) | -3.71% (inactive) | 
87 | Cc1nn2cc(-c3ccc(Cl)cc3)cnc2c1Br |  | 3.55 µM (active)
88 | CCOC(=O)c1nn(-c2cccc(C)c2)cc1C(=O)c1ccccc1 |  | 10 µM (active)
89 | O=c1oc2ccccc2cc1-c1csc(Nc2ccc(O)cc2)n1 |  | 11.2 µM (active)
90 | O=C(O)CCCCc1nc2ccccc2s1 | 11.6% (inactive) | 
91 | COc1ccc(-n2c(C)nc3c(cnn3-c3ccc(F)cc3)c2=O)cc1 | -9.72% (inactive) | 
92 | O=C1CCN(C(=S)NCCc2ccccc2)CC1 | -4.5% (inactive) | 
93 | O=C(NCCc1c[nH]c2ccccc12)C(=O)NCC1CCCO1 (centres undefined) | -8.48% (inactive) | 
94 | COc1ccc(OCc2cccc(C(=O)N3CCCC3)c2)cc1 |  | 2.51 µM (active)
95 | Cc1ccc(SCC(=O)Nc2ncc(C)s2)cc1 | -10.3% (inactive) | 
96 | O=C(Nc1ccc(O)c(-c2nc3ccccc3o2)c1)c1ccc(-c2cccc(Cl)c2)o1 | -8.85% (inactive) | 
97 | CCCC12CN3CC(CCC)(CN(C1)C3c1c[nH]c3ccc(OC)cc13)C2=O (centres undefined) | -5.47% (inactive) | 
98 | COc1ccc(-c2nn(-c3ccccc3)cc2/C=C\C(=O)Nc2ccc(C(=O)O)cc2)cc1 | -2.02% (inactive) | 
99 | CNC(=S)N1N=C(c2ccccc2)CC1c1ccc(Br)cc1 (centres undefined) | -10.1% (inactive) | 
100 | NC(=O)COC(=O)/C=C/c1ccc2ccccc2n1 | 4.91% (inactive) | 
101 | Cc1noc(NS(=O)(=O)c2ccc(N/C=C/C(=O)c3ccccc3)cc2)c1C | 20.6% (inactive) | 
102 | COc1ccc(N2CCN(C(=O)CSc3ncnc4c3cnn4-c3ccc(OC)cc3)CC2)cc1 | -25.5% (inactive) | 
103 | CC(=O)c1c(C)[nH]c(C(=O)NCc2ccc(C)cc2)c1C | -0.462% (inactive) | 
104 | CC(C)(C)c1csc(NC2=NS(=O)(=O)c3ccccc32)n1 |  | 8.91 µM (active)
